Experimental data from PubChem BioAssay AID1159580 (chemical genetic matrix, 2015).
Out of some 5,500 compounds screened, about 2,000 (36%) were called active. Not shown: some 18% with an inconclusive outcome. Cut-off read from the data, not from the text of the source: active = normalized growth mostly below about 0.91 (no sharp cut-off); inconclusive = no clear call, values can overlap the other calls; inactive = mostly above about 0.92. This is one part of the list.

Test: chemical genetic growth profiling, strain panel (AID 1159580);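 note: tested at 20 µM; growth read once vehicle control cultures reached saturation at 30 °C; 1 = growth at the plate median or of vehicle wells; lower values mean less growth of the strain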
Details: growth OD

Measured: normalized growth

CC(=O)N[C@@H](Cc1c[nH]c2ccccc12)C(N)=O
inactive: S. cerevisiae deletion strains, locus YJR075W, strain HOC1, hits give low values 0.959 | S. cerevisiae deletion strains, locus YKL009W, strain mrt4, hits give low values 1.01 | S. cerevisiae deletion strains, locus YKL068W, hits give low values 0.988 | S. cerevisiae deletion strains, locus YKL085W, strain MDH1 (second series), hits give low values 1.01 | S. cerevisiae deletion strains, locus YKL085W, strain MDH1, hits give low values 1.01 | S. cerevisiae deletion strains, locus YKL160W, strain elf1, hits give low values 1.02 | S. cerevisiae deletion strains, locus YKL190W, strain CNB1, hits give low values 0.979 | S. cerevisiae deletion strains, locus YKR001C, strain vps1, hits give low values 1.01 | S. cerevisiae deletion strains, locus YKR026C, strain gcn3, hits give low values 1.03 | S. cerevisiae deletion strains, locus YKR091W, strain srl3, hits give low values 1.01 | S. cerevisiae deletion strains, locus YLL001W, strain dnm1, hits give low values 1.03 | S. cerevisiae deletion strains, locus YLL026W, hits give low values 1.02 | S. cerevisiae deletion strains, locus YLL041C, strain sdh2, hits give low values 1.02 | S. cerevisiae deletion strains, locus YLR027C, strain aat2, hits give low values 1.03 | S. cerevisiae deletion strains, locus YLR039C, strain RIC1, hits give low values 0.972 | S. cerevisiae deletion strains, locus YLR058C, strain SHM2, hits give low values 0.993 | S. cerevisiae deletion strains, locus YLR102C, strain apc9, hits give low values 0.999 | S. cerevisiae deletion strains, locus YLR113W, strain HOG1, hits give low values 1.01 | S. cerevisiae deletion strains, locus YLR221C, strain rsa3, hits give low values 0.996 | S. cerevisiae deletion strains, locus YLR258W, strain gsy2, hits give low values 1.02 | S. cerevisiae deletion strains, locus YLR262C, strain YPT6 (second series), hits give low values 1.02 | S. cerevisiae deletion strains, locus YLR262C, strain YPT6, hits give low values 0.938 | S. cerevisiae deletion strains, locus YLR268W, strain sec22, hits give low values 0.96 | S. cerevisiae deletion strains, locus YLR320W, strain mms22, hits give low values 1.01 | S. cerevisiae deletion strains, locus YLR330W, strain CHS5, hits give low values 0.996 | S. cerevisiae deletion strains, locus YLR342W, strain FKS1 (second series), hits give low values 1.07 | S. cerevisiae deletion strains, locus YLR342W, strain FKS1, hits give low values 1.05 | S. cerevisiae deletion strains, locus YLR357W, strain rsc2, hits give low values 1.04 | S. cerevisiae deletion strains, locus YLR370C, strain arc18, hits give low values 1.02 | S. cerevisiae deletion strains, locus YLR371W, strain rom2, hits give low values 1.01 | S. cerevisiae deletion strains, locus YLR384C, strain iki3, hits give low values 1.03 | S. cerevisiae deletion strains, locus YLR418C, strain cdc73, hits give low values 0.984 | S. cerevisiae deletion strains, locus YML016C, strain PPZ1, hits give low values 0.995 | S. cerevisiae deletion strains, locus YML032C, strain rad52, hits give low values 1 | S. cerevisiae deletion strains, locus YML120C, strain ndi1, hits give low values 1.03 | S. cerevisiae deletion strains, locus YML124C, strain tub3, hits give low values 1.01 | S. cerevisiae deletion strains, locus YMR058W, strain fet3, hits give low values 0.997 | S. cerevisiae deletion strains, locus YMR078C, strain ctf18, hits give low values 1 | S. cerevisiae deletion strains, locus YMR125W, strain sto1, hits give low values 1.1 | S. cerevisiae deletion strains, locus YMR129W, hits give low values 1.02 | S. cerevisiae deletion strains, locus YMR205C, strain PFK2, hits give low values 1.02 | S. cerevisiae deletion strains, locus YMR223W, strain ubp8, hits give low values 1.01 | S. cerevisiae deletion strains, locus YMR231W, strain pep5, hits give low values 1.02 | S. cerevisiae deletion strains, locus YMR263W, strain SAP30, hits give low values 0.955 | S. cerevisiae deletion strains, locus YMR307W, strain GAS1, hits give low values 1.08 | S. cerevisiae deletion strains, locus YNL067W, strain RPL9B, hits give low values 0.966 | S. cerevisiae deletion strains, locus YNL071W, strain lat1, hits give low values 1.01 | S. cerevisiae deletion strains, locus YNL128W, strain TEP1, hits give low values 0.94 | S. cerevisiae deletion strains, locus YNL153C, strain GIM3, hits give low values 0.97 | S. cerevisiae deletion strains, locus YNL183C, strain NPR1, hits give low values 0.914 | S. cerevisiae deletion strains, locus YNL209W, strain ssb2, hits give low values 1.01 | S. cerevisiae deletion strains, locus YNL233W, strain BNI4, hits give low values 0.993 | S. cerevisiae deletion strains, locus YNL248C, strain rpa49, hits give low values 0.992 | S. cerevisiae deletion strains, locus YNL250W, strain rad50, hits give low values 0.989 | S. cerevisiae deletion strains, locus YNL271C, strain bni1, hits give low values 0.996 | S. cerevisiae deletion strains, locus YNL298W, strain CLA4, hits give low values 0.994 | S. cerevisiae deletion strains, locus YNL307C, strain MCK1, hits give low values 1.02 | S. cerevisiae deletion strains, locus YNL322C, strain KRE1 (second series), hits give low values 1.03 | S. cerevisiae deletion strains, locus YNL322C, strain KRE1, hits give low values 0.978 | S. cerevisiae deletion strains, locus YNR049C, strain mso1, hits give low values 1.02 | S. cerevisiae deletion strains, locus YNR052C, strain pop2, hits give low values 1.01 | S. cerevisiae deletion strains, locus YOL006C, strain TOP1, hits give low values 0.943 | S. cerevisiae deletion strains, locus YOL012C, strain htz1 0.796 | S. cerevisiae deletion strains, locus YOL147C, strain pex11, hits give low values 1 | S. cerevisiae deletion strains, locus YOR001W, strain rrp6, hits give low values 1.04 | S. cerevisiae deletion strains, locus YOR061W, strain CKA2, hits give low values 0.969 | S. cerevisiae deletion strains, locus YOR069W, strain VPS5, hits give low values 1 | S. cerevisiae deletion strains, locus YOR070C, strain gyp1, hits give low values 1.01 | S. cerevisiae deletion strains, locus YOR080W, strain dia2, hits give low values 1.03 | S. cerevisiae deletion strains, locus YOR083W, strain WHI5, hits give low values 1.03 | S. cerevisiae deletion strains, locus YOR106W, strain vam3, hits give low values 1.01 | S. cerevisiae deletion strains, locus YOR136W, strain idh2, hits give low values 1.01 | S. cerevisiae deletion strains, locus YOR144C, strain elg1, hits give low values 0.995 | S. cerevisiae deletion strains, locus YOR184W, strain ser1, hits give low values 1.02 | S. cerevisiae deletion strains, locus YOR231W, strain MKK1, hits give low values 1.01 | S. cerevisiae deletion strains, locus YOR265W, strain rbl2, hits give low values 1.03 | S. cerevisiae deletion strains, locus YOR270C, strain vph1, hits give low values 1 | S. cerevisiae deletion strains, locus YOR290C, strain snf2, hits give low values 1.01 | S. cerevisiae deletion strains, locus YOR316C, strain cot1, hits give low values 1 | S. cerevisiae deletion strains, locus YPL051W, strain arl3, hits give low values 1.02 | S. cerevisiae deletion strains, locus YPL055C, strain LGE1, hits give low values 0.932 | S. cerevisiae deletion strains, locus YPL078C, strain atp4, hits give low values 1.02 | S. cerevisiae deletion strains, locus YPL106C, strain sse1, hits give low values 1.04 | S. cerevisiae deletion strains, locus YPL240C, strain hsp82, hits give low values 1.02 | S. cerevisiae deletion strains, locus YPL241C, strain CIN2, hits give low values 0.989 | S. cerevisiae deletion strains, locus YPL256C, strain CLN2, hits give low values 0.999 | S. cerevisiae deletion strains, locus YPR119W, strain clb2, hits give low values 1 | S. cerevisiae deletion strains, locus YPR141C, strain kar3, hits give low values 0.981 | S. cerevisiae deletion strains, locus YPR163C, strain tif3, hits give low values 1.01 | S. cerevisiae deletion strains, locus YPR167C, strain met16, hits give low values 0.991 | S. cerevisiae deletion strains, strain wtn01, hits give low values 1 | S. cerevisiae strains, strain wild type, hits give low values 0.995
